Where “and” joins values, the source holds several entries; their conditions need not be identical. Equal entries are not always repeated. In all, about 67,000 compounds went through this assay and about 40 (0.06%) showed an effect of 50% or more. The sample as a whole holds a higher share of strong results than the screen did.
Each compound was assayed against T1, Coenzyme A biosynthesis bifunctional protein CoaBC (Mycobacterium tuberculosis (strain ATCC 25618 / H37Rv)) (UniProt P9WNZ1) (assay: Biomol Green assay for MtCoaBC inhibitor, OD650 read). Settings: 30 µM.
T1 sequence (whole entry): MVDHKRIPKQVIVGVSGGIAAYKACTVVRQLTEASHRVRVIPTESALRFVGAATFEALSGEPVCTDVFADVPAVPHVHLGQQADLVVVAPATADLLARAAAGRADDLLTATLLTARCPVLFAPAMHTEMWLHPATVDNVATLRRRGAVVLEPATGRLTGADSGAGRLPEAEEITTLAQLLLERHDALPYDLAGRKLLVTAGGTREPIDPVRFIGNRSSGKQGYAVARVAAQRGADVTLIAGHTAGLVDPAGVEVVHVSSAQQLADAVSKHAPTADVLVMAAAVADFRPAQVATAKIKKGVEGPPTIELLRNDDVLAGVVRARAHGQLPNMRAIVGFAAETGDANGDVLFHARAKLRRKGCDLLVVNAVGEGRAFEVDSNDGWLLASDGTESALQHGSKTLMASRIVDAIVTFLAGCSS
Type: functional
Set-up: scale not given: in the data most compounds retested in dose-response had high values
CC(=O)Nc1ccc(Oc2ccc(CN3CCCC3)cc2F)cc1 was tested, and the Percent Effect was 9.5%. O=C1[C@H]2CN(C3CCOC3)C[C@H]2CN1c1ccccc1 (some centres not stated) showed a Percent Effect of 2.66%. In the case of O=C(CC1CC1)N1CC[C@H]2[C@@H]1CCC(=O)N2c1cccnc1, the Percent Effect was 5.4%. With COCCN1C(=O)[C@]2(CC[C@@H]3CN(S(=O)(=O)CC(C)C)C[C@@H]32)N=C1C the Percent Effect was -3.81%. Compound CCO[C@H]1CN(C(=O)c2ccnnc2)[C@@H]2COC[C@H]12 has a Percent Effect of -7.56%. For O=C(C1CC1)N1CCN2C[C@H](c3ccccc3)[C@@H](CO)[C@H]2C1, the Percent Effect was -2.91%. For O=C(NCC1CCOCC1)[C@@H]1C[C@@H]2[C@@H](CCN2Cc2ccoc2)O1, the Percent Effect was 2.96%. O=C(c1ccsc1)N1CCO[C@@H]2CN(Cc3cccs3)C[C@@H]2C1 showed a Percent Effect of -4.58%. Compound COCC(=O)NC(CC(C)C)c1nc2cccnc2n1C (configuration not stated) has a Percent Effect of -0.123%. For COCCC(=O)N1C[C@H]2CC[C@@H]1CN(C1Cc3ccccc3C1)C2, the Percent Effect was 2.15%. Cc1cc(C(=O)NC2CCN(c3ncccc3C#N)CC2)no1 gave a Percent Effect of -0.609%. O=C(c1cnccn1)N1C[C@@H]2C[C@@H](c3nc(C4CC4)cs3)O[C@@H]2C1 gave a Percent Effect of 2.75%. CC(C)N(Cc1ccc(Cl)c(Cl)c1)C(=O)Cn1cncn1 showed a Percent Effect of 5.66%. Work on O=C(COCCOc1ccccc1)NC1CCN(c2ncccn2)CC1 yielded a Percent Effect of -6.77%. With COCCN1C(=O)CC[C@@H]2[C@H]1CCN2C(=O)N(C)C the Percent Effect was 12.9%. With CCc1ccc(CN2CCN(CCOC)[C@@H]3CS(=O)(=O)C[C@@H]32)cc1 the Percent Effect was 8.73%. Work on O=C1OCCN1CC(=O)N1C[C@H]2CC[C@@H]1CN(C(=O)c1cccnc1)C2 yielded a Percent Effect of 7.56%. Compound O=C(c1ccncc1)N1C[C@@H](OCc2cccnc2)[C@H]2OCCC[C@H]21 has a Percent Effect of 4.2%. For Cc1cnc(N2CCN(C)CC2)nc1-c1ccnn1C, the Percent Effect was 5.03%. Work on COCCC(Cc1cccc(Br)c1)C(=O)N(C)C (configuration not stated) yielded a Percent Effect of -3.54%. Cc1cccc(CN2C(=O)C[C@H]3[C@@H]2CCN3Cc2ccc(F)cc2)n1 showed a Percent Effect of 9.41%. With CN(C)CCO[C@@H]1CC[C@H]2[C@H]1OCCN2C(=O)c1ccccc1F the Percent Effect was 3.95%. Work on Cc1noc(C)c1CN1C[C@@H]2COC[C@H](C(=O)N3CCCCO3)[C@@H]2C1 yielded a Percent Effect of 0.259%. Compound c1ccc(CN2C[C@@H]3COC[C@]3(COCC3CCOCC3)C2)nc1 has a Percent Effect of 9.51%. Compound Cc1ccc(N2CCO[C@H]3CN(Cc4cccnc4)C[C@H]32)nn1 has a Percent Effect of 3.85%. In the case of Cc1cccc(CN2CC[C@@H]3[C@@H]2CCN3C(=O)c2cnoc2C)n1, the Percent Effect was 8.49%. Cc1cccc2c1nc(COCC(=O)O)n2-c1ccsc1 gave a Percent Effect of 5.35%. In the case of CCOCC1CN(C(=O)C2=CCCC2)Cc2cnn(CC)c21 (configuration not stated), the Percent Effect was 12.8%. For O=C(O)c1cc(-n2cc3c(n2)CCC3)cc(S(=O)(=O)N2CCOCC2)c1, the Percent Effect was -5.92%. For CNC(=O)[C@H]1C[C@@H]2CN(C(=O)c3ccncc3)C[C@@H]2N1S(C)(=O)=O, the Percent Effect was 2.59%. In the case of O=C1CC(c2ccccc2)c2sc(C(=O)O)c(-c3ccccc3)c2N1 (configuration not stated), the Percent Effect was -0.766%. Cc1ccc(-n2cc(S(=O)(=O)Nc3cccc(C(=O)O)c3C)cn2)cc1 showed a Percent Effect of 0.726%. In the case of CC1CCCN(C(=O)c2csc(S(N)(=O)=O)c2)CC1 (configuration not stated), the Percent Effect was -0.441%. In the case of Cc1nonc1C(=O)N1CC[C@@]2(O)CCN(C3CCCCC3)C[C@H]2C1, the Percent Effect was 10.8%. With CCc1ncncc1C(=O)NCCNS(=O)(=O)c1ccc(C)cc1 the Percent Effect was 3.17% and 20.9%. For O=S(=O)(CCCn1cncn1)Cc1ccccc1Cl, the Percent Effect was 0%. CCS(=O)(=O)N1C[C@H]2CN(Cc3cccc(F)c3)C(=O)[C@H]2C1 gave a Percent Effect of -7.25%. Compound COc1ccc(CN2CCCC2)cc1Oc1ccc(NC(C)=O)cc1 has a Percent Effect of 1.65%. For Cc1cnn(CC2CCCN2Cc2ncc(-c3ccccc3)o2)c1 (configuration not stated), the Percent Effect was 2.73%. With O=C(O)COc1ccc(CN2CCCC(CCc3ccccc3)C2)cc1 (configuration not stated) the Percent Effect was 94.3% and 88.4%. COC1CCN(CCNC(=O)NCC(C)c2cccc(C)c2)CC1 (configuration not stated) showed a Percent Effect of -16.8%. CC(C)CC(=O)N1CC[C@@H]2CN(CC(=O)N(C)C)S(=O)(=O)[C@@H]2CC1 was tested, and the Percent Effect was 2.32%. For O=C1CO[C@@H]2CNC[C@H]2N1CC1CC1, the Percent Effect was 0%. In the case of COc1ccc(CCC2CCCN(CC(=O)O)C2)cc1 (configuration not stated), the Percent Effect was 0.988%. Cc1ccc(S(=O)(=O)NCCNC(=O)c2cncnc2C)cc1 gave a Percent Effect of 5.91%. Cc1ccc(CN2CCOCC2c2[nH]ncc2C)cn1 (configuration not stated) showed a Percent Effect of -2.47%. Compound CNC(=O)[C@H]1C[C@@H]2CN(S(=O)(=O)c3ccc(C)cc3)C[C@@H]2N1C has a Percent Effect of 1.63%. COCC(C)N1CCN(CCc2ccc3c(c2)CCO3)CC1 (configuration not stated) was tested, and the Percent Effect was 4.17%. With Cc1noc([C@H]2C[C@@H]3CCN(CC4CC4)C[C@H]3O2)n1 the Percent Effect was -1.9%. For CS(=O)(=O)N1CC[C@H]2[C@H](C[C@@H](Cn3cncn3)N2CC2CC2)C1, the Percent Effect was 5%. O=C(NC1CC1)[C@@H]1CCO[C@@H]2CCN(Cc3ccsc3)C[C@H]21 gave a Percent Effect of 8.23%. In the case of O=C(NC1CCN(C2CC2)CC1)c1cn(-c2ccc(Cl)cc2)nn1, the Percent Effect was 3.19%. With Cn1cc(CN2CC[C@H]3O[C@H](C(=O)NC4CC4)CC[C@H]32)c2ccccc21 the Percent Effect was -3.06%. With COC1CCN(CCNC(=O)NC(C)c2cccc(Cl)c2)CC1 (configuration not stated) the Percent Effect was -0.455%. For CNC(=O)N1CC[C@@H]2CN(Cc3ccccc3)S(=O)(=O)[C@@H]2CC1, the Percent Effect was 1.48%. With O=C(C1CCOCC1)N1CCN2C(=O)N(Cc3ccc(F)cc3)C[C@H]2C1 the Percent Effect was 12%. With O=C(O)c1cc(-n2cc3c(n2)CCC3)cc(S(=O)(=O)NC2CCCC2)c1 the Percent Effect was -0.121%. Compound CN(C)c1ncc2c(n1)CN(C1CC(C)(C)NC(C)(C)C1)C2=O has a Percent Effect of 0.231%. COc1cc(N2CC[C@@H]3O[C@H](C(=O)NCC4CC4)C[C@@H]32)ncn1 was tested, and the Percent Effect was -0.37%. COCc1nc2cc(NCc3ccc(C)o3)ccc2o1 gave a Percent Effect of 13%. For COC[C@@]12CC[C@@H](N3CCOCC3)C[C@H]1CCN(c1cnccn1)C2, the Percent Effect was -5.95%. Cc1cnn(CC2CCCN2Cc2nnc(Cc3ccccc3)o2)c1 (configuration not stated) was tested, and the Percent Effect was 0.119%. Compound CN1CCN(C[C@H]2OC[C@@H]3CCN(Cc4ccsc4)C[C@@H]32)CC1 has a Percent Effect of -5.68%. Compound O=C(O)COc1ccc(CN2CCCC(Cc3cccnc3)C2)cc1 (configuration not stated) has a Percent Effect of 0.485%. Cc1csc(CN2CC[C@H]3C[C@H](c4nc(C)no4)O[C@@H]3C2)n1 showed a Percent Effect of -2.84%. Compound Cn1cc(CN2CC[C@@H]3[C@@H]2CCN3C(=O)c2cccc(F)c2)cn1 has a Percent Effect of 5.07%. In the case of CC(C)NC(=O)[C@@]12CCO[C@@H]1CCN(Cc1ccc3c(c1)OCO3)C2, the Percent Effect was -0.976%.

Reference: ChEMBL document CHEMBL3988442, “University of Dundee, Small-Polar-MMV Screening Library” (2021)
